Measured values published in the supplement of paper PMC4466140.

Key:
Test in all cases: SPOT peptide array binding signal intensity (averaged, normalized) (arbitrary units (background-subtracted, floor 0; scale differs between SH3 domains)); higher = stronger binding of the SH3 domain to the peptide
AgAbp1 = target: AgAbp1
Procedure, shortened: (§1)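 SH3 domains from four yeast species were expressed as GST fusions in E. coli BL21(DE3) and purified on glutathione Sepharose. Each was incubated at 10 μg/ml overnight at 4°C in TBS-based blocking buffer on cellulose membranes bearing synthetic 15-mer peptides, in which serines replaced cysteines. Bound protein was detected with anti-GST antibody, an HRP anti-mouse secondary and luminol, then imaged and quantified with Genespotter. The binding signal is the normalized, background-subtracted spot intensity averaged over replicates, in arbitrary units that are not the same from one domain to another.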

AgBbc1 = target: AgBbc1
Procedure, shortened: as §1

AgBem1-D1 = target: AgBem1-D1
Procedure, shortened: as §1

AgBzz1-D1 = target: AgBzz1-D1
Procedure, shortened: as §1

AgBzz1-D2 = target: AgBzz1-D2
Procedure, shortened: as §1

AgCyk3 = target: AgCyk3
Procedure, shortened: as §1

AgFus1 = target: AgFus1
Procedure, shortened: as §1

AgHof1 = target: AgHof1
Procedure, shortened: as §1

AgHse1 = target: AgHse1
Procedure, shortened: as §1

AgLsb1 = target: AgLsb1
Procedure, shortened: as §1

AgLsb4 = target: AgLsb4
Procedure, shortened: as §1

AgMyo5 = target: AgMyo5
Procedure, shortened: as §1

AgNbp2 = target: AgNbp2
Procedure, shortened: as §1

AgRvs167 = target: AgRvs167
Procedure, shortened: as §1

AgSho1 = target: AgSho1
Procedure, shortened: as §1

AgSla1-D1-D2 = target: AgSla1-D1-D2
Procedure, shortened: as §1

AgSla1-D3 = target: AgSla1-D3
Procedure, shortened: as §1

CaAbp1-D1 = target: CaAbp1-D1
Procedure, shortened: as §1

CaAbp1-D2 = target: CaAbp1-D2
Procedure, shortened: as §1

CaBbc1 = target: CaBbc1
Procedure, shortened: as §1

CaBem1-D1 = target: CaBem1-D1
Procedure, shortened: as §1

CaBzz1-D1 = target: CaBzz1-D1
Procedure, shortened: as §1

CaBzz1-D2 = target: CaBzz1-D2
Procedure, shortened: as §1

CaCyk3 = target: CaCyk3
Procedure, shortened: as §1

CaFus1 = target: CaFus1
Procedure, shortened: as §1

CaHof1 = target: CaHof1
Procedure, shortened: as §1

CaHse1 = target: CaHse1
Procedure, shortened: as §1

CaLsb1 = target: CaLsb1
Procedure, shortened: as §1

CaLsb4 = target: CaLsb4
Procedure, shortened: as §1

CaMyo5 = target: CaMyo5
Procedure, shortened: as §1

CaNbp2 = target: CaNbp2
Procedure, shortened: as §1

CaRvs167 = target: CaRvs167
Procedure, shortened: as §1

CaRvs167-3 = target: CaRvs167-3
Procedure, shortened: as §1

CaSho1 = target: CaSho1
Procedure, shortened: as §1

CaSla1-D1-D2 = target: CaSla1-D1-D2
Procedure, shortened: as §1

CaSla1-D3 = target: CaSla1-D3
Procedure, shortened: as §1

ScAbp1 = target: ScAbp1
Procedure, shortened: as §1

ScBbc1 = target: ScBbc1
Procedure, shortened: as §1

ScBem1-D1 = target: ScBem1-D1
Procedure, shortened: as §1

ScBzz1-D1 = target: ScBzz1-D1
Procedure, shortened: as §1

ScBzz1-D2 = target: ScBzz1-D2
Procedure, shortened: as §1

ScCyk3 = target: ScCyk3
Procedure, shortened: as §1

ScFus1 = target: ScFus1
Procedure, shortened: as §1

ScHof1 = target: ScHof1
Procedure, shortened: as §1

ScHse1 = target: ScHse1
Procedure, shortened: as §1

ScLsb1 = target: ScLsb1
Procedure, shortened: as §1

ScLsb2 = target: ScLsb2
Procedure, shortened: as §1

ScLsb3 = target: ScLsb3
Procedure, shortened: as §1

ScLsb4 = target: ScLsb4
Procedure, shortened: as §1

ScMyo3 = target: ScMyo3
Procedure, shortened: as §1

ScMyo5 = target: ScMyo5
Procedure, shortened: as §1

ScNbp2 = target: ScNbp2
Procedure, shortened: as §1

ScPex13 = target: ScPex13
Procedure, shortened: as §1

ScRvs167 = target: ScRvs167
Procedure, shortened: as §1

ScSho1 = target: ScSho1
Procedure, shortened: as §1

ScSla1-D1-D2 = target: ScSla1-D1-D2
Procedure, shortened: as §1

ScSla1-D3 = target: ScSla1-D3
Procedure, shortened: as §1

SpAbp1-D1 = target: SpAbp1-D1
Procedure, shortened: as §1

SpBbc1 = target: SpBbc1
Procedure, shortened: as §1

SpBzz1-D1 = target: SpBzz1-D1
Procedure, shortened: as §1

SpBzz1-D2 = target: SpBzz1-D2
Procedure, shortened: as §1

SpCyk3 = target: SpCyk3
Procedure, shortened: as §1

SpHof1 = target: SpHof1
Procedure, shortened: as §1

SpHof1-2 = target: SpHof1-2
Procedure, shortened: as §1

SpHof1-3 = target: SpHof1-3
Procedure, shortened: as §1

SpHse1 = target: SpHse1
Procedure, shortened: as §1

SpLsb1 = target: SpLsb1
Procedure, shortened: as §1

SpLsb4 = target: SpLsb4
Procedure, shortened: as §1

SpMyo1 = target: SpMyo1
Procedure, shortened: as §1

SpNbp2 = target: SpNbp2
Procedure, shortened: as §1

SpPex13 = target: SpPex13
Procedure, shortened: as §1

SpRvs167 = target: SpRvs167
Procedure, shortened: as §1

SpSla1-D1-D2 = target: SpSla1-D1-D2
Procedure, shortened: as §1

SpSla1-D3 = target: SpSla1-D3
Procedure, shortened: as §1

Which results are given for LKPPIGRPPKFPKSP?
SPOT peptide array binding signal intensity (AgAbp1): 926; SPOT peptide array binding signal intensity (AgBbc1): 160; SPOT peptide array binding signal intensity (AgBem1-D1): 27; SPOT peptide array binding signal intensity (AgBzz1-D1): 57; SPOT peptide array binding signal intensity (AgBzz1-D2): 4; SPOT peptide array binding signal intensity (AgCyk3): ≤ 0; SPOT peptide array binding signal intensity (AgFus1): ≤ 0; SPOT peptide array binding signal intensity (AgHof1): 300; SPOT peptide array binding signal intensity (AgHse1): ≤ 0; SPOT peptide array binding signal intensity (AgLsb1): ≤ 0; SPOT peptide array binding signal intensity (AgLsb4): ≤ 0; SPOT peptide array binding signal intensity (AgMyo5): 1220; SPOT peptide array binding signal intensity (AgNbp2): ≤ 0; SPOT peptide array binding signal intensity (AgRvs167): 0.583; SPOT peptide array binding signal intensity (AgSho1): ≤ 0; SPOT peptide array binding signal intensity (AgSla1-D1-D2): 21.5; SPOT peptide array binding signal intensity (AgSla1-D3): ≤ 0; SPOT peptide array binding signal intensity (CaAbp1-D1): 1440; SPOT peptide array binding signal intensity (CaAbp1-D2): 2140; SPOT peptide array binding signal intensity (CaBbc1): 1150; SPOT peptide array binding signal intensity (CaBem1-D1): 98; SPOT peptide array binding signal intensity (CaBzz1-D1): 239; SPOT peptide array binding signal intensity (CaBzz1-D2): 165; SPOT peptide array binding signal intensity (CaCyk3): 16.5; SPOT peptide array binding signal intensity (CaFus1): 49; SPOT peptide array binding signal intensity (CaHof1): ≤ 0; SPOT peptide array binding signal intensity (CaHse1): 1.5; SPOT peptide array binding signal intensity (CaLsb1): ≤ 0; SPOT peptide array binding signal intensity (CaLsb4): 2; SPOT peptide array binding signal intensity (CaMyo5): 45.5; SPOT peptide array binding signal intensity (CaNbp2): ≤ 0; SPOT peptide array binding signal intensity (CaRvs167): 0.917; SPOT peptide array binding signal intensity (CaRvs167-3): 3.12; SPOT peptide array binding signal intensity (CaSho1): ≤ 0; SPOT peptide array binding signal intensity (CaSla1-D1-D2): 908; SPOT peptide array binding signal intensity (CaSla1-D3): 3.25; SPOT peptide array binding signal intensity (ScAbp1): 887; SPOT peptide array binding signal intensity (ScBbc1): 7; SPOT peptide array binding signal intensity (ScBem1-D1): ≤ 0; SPOT peptide array binding signal intensity (ScBzz1-D1): ≤ 0; SPOT peptide array binding signal intensity (ScBzz1-D2): ≤ 0; SPOT peptide array binding signal intensity (ScCyk3): 0.25; SPOT peptide array binding signal intensity (ScFus1): ≤ 0; SPOT peptide array binding signal intensity (ScHof1): ≤ 0; SPOT peptide array binding signal intensity (ScHse1): 19.8; SPOT peptide array binding signal intensity (ScLsb1): 1.5; SPOT peptide array binding signal intensity (ScLsb2): ≤ 0; SPOT peptide array binding signal intensity (ScLsb3): 64.8; SPOT peptide array binding signal intensity (ScLsb4): ≤ 0; SPOT peptide array binding signal intensity (ScMyo3): 1390; SPOT peptide array binding signal intensity (ScMyo5): 682; SPOT peptide array binding signal intensity (ScNbp2): ≤ 0; SPOT peptide array binding signal intensity (ScPex13): ≤ 0; SPOT peptide array binding signal intensity (ScRvs167): ≤ 0; SPOT peptide array binding signal intensity (ScSho1): 4.5; SPOT peptide array binding signal intensity (ScSla1-D1-D2): 88.5; SPOT peptide array binding signal intensity (ScSla1-D3): 13.6; SPOT peptide array binding signal intensity (SpAbp1-D1): 455; SPOT peptide array binding signal intensity (SpBbc1): 7.25; SPOT peptide array binding signal intensity (SpBzz1-D1): 894; SPOT peptide array binding signal intensity (SpBzz1-D2): ≤ 0; SPOT peptide array binding signal intensity (SpCyk3): ≤ 0; SPOT peptide array binding signal intensity (SpHof1): 1.38; SPOT peptide array binding signal intensity (SpHof1-2): ≤ 0; SPOT peptide array binding signal intensity (SpHof1-3): 88.2; SPOT peptide array binding signal intensity (SpHse1): 11.5; SPOT peptide array binding signal intensity (SpLsb1): 3.75; SPOT peptide array binding signal intensity (SpLsb4): 29.5; SPOT peptide array binding signal intensity (SpMyo1): 1430; SPOT peptide array binding signal intensity (SpNbp2): ≤ 0; SPOT peptide array binding signal intensity (SpPex13): ≤ 0; SPOT peptide array binding signal intensity (SpRvs167): 1.33; SPOT peptide array binding signal intensity (SpSla1-D1-D2): ≤ 0; SPOT peptide array binding signal intensity (SpSla1-D3): 2.5
